We go through 63 compounds from PubChem BioAssay AID2315 (National Center for Advancing Translational Sciences (NCATS), 2010).

Several values for one entry are separate records, joined by “and”; a condition that tells them apart may be missing. Equal entries are not always repeated. In all, about 290,000 compounds went through this assay and about 27,000 (9.3%) were called active. What follows is part of a selection rich in actives, with near analogues and random picks from the rest. Values without a mark were called inactive. Rule as the data show it: active = inhibition mostly above about 28% (no sharp cut-off); inactive = mostly below about 43%.

The inhibition is the drop in the measured response relative to a control, in per cent.

This assay can be described thus: A qHTS for Small Molecule Inhibitors of Shiga Toxin. Also: 0% is about no effect. To be noted: Vero cells, Shiga toxin protein synthesis inhibition reporter; at 38.7 µM, stronger effect = higher value. In general terms: Quantitative high-throughput screening tests each substance at several concentrations.
As to `Cc1ccc(CC2CC(=O)N(c3ccc4c(c3)OCCO4)C2=O)cc1` (stereo not drawn), the inhibition is 51.2%.

As for `Cc1cccc(N=C2NN=C(c3c[nH]c4ccccc34)CS2)c1`, the inhibition is 42.1% (active). Regarding `O=C(COc1nsnc1N1CCOCC1)Nc1ccccc1Cl`, the inhibition is 5.96%. The figure for `Cc1ccccc1C(=O)Nc1ccccc1NC(=O)c1ccccc1C` is -1.64%; for `O=C(OCc1ccc(Br)cc1)c1cccc(-c2nnc(-c3ccccc3)o2)c1` it is 31.1%; for `CC(NS(=O)(=O)c1ccc(Cl)cc1)C(=O)Nc1ccc2c(c1)OCCO2` (stereo not drawn) it is -5.73%. For `COc1nnc(-c2ccc(C)c(S(=O)(=O)N(C)C)c2)c2ccccc12`, the inhibition is 22.7%. As to `CCc1c(C)c2ccc(OC3CCCCC3=O)cc2oc1=O` (stereo not drawn), the inhibition was 28%. `COc1ccc(NC(=O)C(CC(C)C)NC(=O)C2CCC(C)CC2)cc1` (stereo not drawn): the inhibition is 35.8%. As for `O=C1c2ccccc2S(=O)(=O)N1Cc1c(F)cccc1Cl`, the inhibition was -12.9%. Consider `COc1ccc(CNC(=O)c2ccc(Br)s2)cc1OC`, for which the inhibition was 31.8%. In the case of `COc1ccc(NS(=O)(=O)c2ccc(F)cc2F)cn1`, the inhibition was -5.14%. In the case of `CCOC(=O)c1c(NC(=O)C2CCN(S(=O)(=O)c3ccc(Cl)cc3)CC2)sc2c1CCCC2`, the inhibition is 45.1% (active). As for `CC(C)c1nnc(NC(=O)COC(=O)/C=C/c2ccc([N+](=O)[O-])cc2)s1`, the inhibition was -13.2%. As to `CC1CCN(S(=O)(=O)c2ccc(NC(=O)C3CC(=O)N(c4ccccc4)C3)cc2)CC1` (stereo not drawn), the inhibition was -4.69%. Then `Cc1ccc2c(C)c(C(=O)N(C)Cc3ccncn3)oc2c1C`, with 4.22%; and `CCOc1ccc(C(CC(=O)O)NC(=O)Cc2ccccc2)cc1OC` (stereo not drawn), with -3.82%. As for `O=C(O)CCCc1ccccc1`, the inhibition was -13.8% and 15.3%. The figure for `COCCNc1ncnc2c1nc1n2CCCC1` is -7.74%; for `O=C(/C=C/c1ccc(N2CCOCC2)cc1)c1ccccc1` it is 68% (active); for `CCOC(=O)c1ccccc1NC(=O)COC(=O)CCC(=O)N1CCOCC1` it is -9.24%.

With `CCCOC(=O)c1[nH]c2c(c1C)C(=O)CC(c1cccs1)C2` (stereo not drawn), the inhibition was -12.4%.

On to `Cc1ccc(-c2cc(C(=O)N/N=C/C=C/c3ccco3)c3ccccc3n2)cc1C`, for which the inhibition is 92.8%. `Cn1ncc2c(N3CCCCC3)nc(NCCCO)nc21`: the inhibition was 1.02%. Turning to `Fc1cc(F)c2nc(Nc3nc4c(F)cccc4s3)sc2c1`, the inhibition was 28.3%. Then `CC(C)[C@H](NC(=O)N1CCn2c1nc1ccccc12)C(=O)NCc1ccc2c(c1)OCO2`, with 10.7%; and `CC(=O)N1CCN(CC(C)(C)NS(=O)(=O)c2ccc(C)cc2)CC1`, with -4.99%.

Consider `Cc1cc(NC(=O)c2ccccc2C)no1`, for which the inhibition is 55.6% (active). Turning to `CC(C)(C)c1ccc(OC(=O)N2CCCCC2)cc1`, the inhibition was 104% (active). For `COc1ccccc1N=Nc1c(O)[nH]c(=S)[nH]c1=O`, the inhibition was 29.2% (active).

Take `CCc1cccc(C)c1N1C(=O)CN(Cc2ccccc2)C1=S`: the inhibition was -3.04%.

Consider `Cc1ccc2nc(-c3ccccn3)cc(C(=O)Nc3ccc4c(c3)OCO4)c2c1`, for which the inhibition was -7.35%. As to `COc1ccc(NC(=O)C(C)SCc2ccccc2)cc1` (stereo not drawn), the inhibition was 40.5%. Consider `O=C(NCCCn1ccnc1)c1ccccc1F`, for which the inhibition was -3%. On to `COc1ccc(Cl)cc1-n1c(=S)sc2c(=O)n(-c3ccc(F)cc3)c(SCC(=O)O)nc21`, for which the inhibition was 19.4%. Then `COc1ccc(S(=O)(=O)N2CCN(c3ccc(F)cc3)CC2)cc1-c1noc(C)n1`, with -2.91%; and `COCCCN1C(=O)C(=O)/C(=C(/O)c2ccc(S(=O)(=O)N3CCOCC3)cc2)C1c1ccc(F)cc1` (stereo not drawn), with -3.02%; and `Cc1ccc(NC(=O)[C@H](Cc2ccccc2)NC(=O)C2CCNCC2)cc1`, with -0.595%. Turning to `O=C(CSCc1ccc(Cl)cc1)N1CCCCC1`, the inhibition was 91.4% (active). In the case of `COc1ccc(OCCCn2cccc2/C=C2/C(=N)N3OC(C)=CC3=NC2=O)cc1`, the inhibition is 47.7% (active). `Cn1c(=O)c2c(nc(N3CCCCCC3)n2CC(=O)c2ccc(Br)cc2)n(C)c1=O`: the inhibition was 2.71%. On to `COC(=O)c1ccc(Nc2ncnc3sccc23)cc1`, for which the inhibition was 42% (active). The figure for `CCCOc1ccc(NC(=O)C2CCCNC2=O)cc1` (stereo not drawn) is 25.7%; for `CCOc1ccc(NC(=O)CSc2nncn2C)cc1` it is -2.49%. Then `O=C(CSc1nc2ccccc2o1)N1CCN(c2ccc(Cl)cc2)CC1`, with -1.01%.

As to `Cc1nnc(SCC(=O)Nc2ccc(S(=O)(=O)Nc3ccc(Cl)nn3)cc2)s1`, the inhibition is -5.8%. For `COCCNC(=O)c1ccc2c(c1)ncn2-c1ccc(C)c(Cl)c1`, the inhibition was 19.9%.

In the case of `OCCN1CCN(c2nnc(-c3ccccc3)c3ccccc23)CC1`, the inhibition was -4.9%.

As for `COc1ccc(OCc2cn3c(C)cc(C)nc3n2)cc1`, the inhibition is 48.1% (active). For `Cc1c(C)c2ccc(OCC(=O)N3CCC(C(=O)O)CC3)c(C)c2oc1=O`, the inhibition was -1.33%. In the case of `Cc1cc(C)nc(SCc2cn3c(C)cc(C)nc3n2)n1`, the inhibition is 2.5%.

For `Cc1ccc(S(=O)(=O)N(CCCN(C)C)Cc2ccc3c(c2)OCO3)cc1`, the inhibition is 9.86%. As to `CC(=O)c1ccc(N2CCN(C(=O)C3CCN(S(=O)(=O)c4ccc5c(c4)CC(C)N5C(=O)C4CC4)CC3)CC2)cc1` (stereo not drawn), the inhibition is 22.9%.

With `CCCOc1ccc(Cn2ccnc2)cc1[N+](=O)[O-]`, the inhibition was -8.54%. For the compound `CCOC(=O)N1CCN(S(=O)(=O)N2CCCC(C(=O)NCCCN3CCC(C)CC3)C2)CC1` (stereo not drawn), the inhibition was -4.12%.

With `CCc1ccc(CNC(=O)C2CC(=O)N(CCc3ccc(C)cc3)C2)cc1` (stereo not drawn), the inhibition is -9.66%. Take `CCn1c(SCC(=O)NC2CCCC2)nnc1-c1ccoc1C`: the inhibition is -5.62%. `CC(CN1CCC(n2nccc2NC(=O)C2CCCC2)CC1)c1ccccc1` (stereo not drawn): the inhibition was -13%. Then `Cc1nn(C(C)(C)C)c(OC(=O)CC(C)C)c1S(=O)(=O)c1ccccc1`, with -3.07%; and `CCOC(=O)CC1(NC(=O)c2cc(COc3cncc(Cl)c3)on2)CCCCC1`, with -11.8%. Then `CC(C)Oc1ccc(Oc2ccc(C(F)(F)F)cn2)cc1`, with 1.31%. `COC(=O)Nc1nc2ccc(Sc3ccccc3)cc2[nH]1`: the inhibition is 76.6% (active). `O=C(Nc1ccc(Cl)cc1)Nc1ccc(C(=O)N2CCOCC2)cc1`: the inhibition was 32.1%.
